Values joined by “and” are separate entries in the source; they are usually repeats but may differ in a detail not shown here. Equal values may be shown once. About 83,000 compounds went through this panel and 20% of them were active in at least one assay; those are over-represented in the sample as a whole.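 Results are percent growth after 48 hours of single-concentration exposure. 100 means growth as in untreated cells, lower positive values show inhibition; negative values down to -100 show cell death.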 Unmarked numbers belong to inactive results. Active and inactive are the calls of the source. How the source made its calls: active means growth percent below 10; inactive means the rest.

Among the test systems are SR leukemia; RPMI-8226 leukemia; OVCAR-8 ovarian; OVCAR-5 ovarian; OVCAR-4 ovarian; SK-OV-3 ovarian; IGROV1 ovarian; OVCAR-3 ovarian; HS 578T breast; NCI/ADR-RES ovarian; T-47D breast; BT-549 breast; MDA-MB-435 melanoma; SW-620 colon; HCT-116 colon; KM12 colon; MCF7 breast; HCC-2998 colon.
Common to all, as to assay: NCI-60 one-dose screen, 48 h (100 = growth as untreated, 0 = no growth, -100 = all killed)
Holding throughout (settings): 10 µM unless noted

Consider `CN(C)c1ccc([N+](=O)[O-])c([N+](=O)[O-])c1`, for which the growth was 78.3% with SR leukemia; 106% and 103% in the test with RPMI-8226 leukemia; 104% and 96.3% in the test on OVCAR-8 ovarian; 113% and 101% with OVCAR-5 ovarian; 101% in the test with OVCAR-4 ovarian; 108% and 112% in the test with SK-OV-3 ovarian. Moreover, the growth is 112% and 107% with IGROV1 ovarian; 119% and 125% with OVCAR-3 ovarian; 96.4% and 103% with HS 578T breast; 104% and 97.9% in the test with NCI/ADR-RES ovarian; 105% and 97.2% with T-47D breast; 90.5% and 105% in the test on BT-549 breast. For the same compound, the growth was 99% and 97.1% in the test with MDA-MB-435 melanoma; 101% and 111% with SW-620 colon; 98.2% and 102% in the test with HCT-116 colon; 109% and 112% in the test with KM12 colon.
On to `COc1cc2c(cc1OC)-c1c3c(cc4c1[C@@H](C2)N(C)CC4)OCO3`, for which the growth in the test on SR leukemia is 17.2%; in the test on RPMI-8226 leukemia, 23.9%; with OVCAR-5 ovarian, 42.5%; in the test with OVCAR-4 ovarian, 44.2%; in the test with SK-OV-3 ovarian, 66.5%; in the test with OVCAR-3 ovarian, 76.1%. The growth in the test on HS 578T breast is 80.4%; in the test with NCI/ADR-RES ovarian, 43.5%; in the test on T-47D breast it was 57.4%; in the test with BT-549 breast it was 55.8%; in the test on MDA-MB-435 melanoma, 51.8%; with SW-620 colon it was 35.1%. In addition, the growth is 22.9% in the test on MCF7 breast, 16.1% in the test with HCT-116 colon, -3.7% (active) in the test with HCC-2998 colon and 41.4% in the test on KM12 colon.
As to `N#CCN(CC#N)[N+](=O)[O-]`, the growth in the test on SR leukemia was 100%; in the test on RPMI-8226 leukemia, 97.2%; in the test with OVCAR-8 ovarian it was 109%; in the test on OVCAR-4 ovarian, 111%; with SK-OV-3 ovarian it was 104%; in the test with IGROV1 ovarian it was 121%. For the same compound, the growth was 108% in the test on OVCAR-3 ovarian; 89.5% with HS 578T breast; 110% with NCI/ADR-RES ovarian; 92.2% in the test with T-47D breast; 108% with MDA-MB-435 melanoma; 101% in the test on SW-620 colon. In addition, the growth with MCF7 breast was 93.3%; in the test with HCT-116 colon, 96.8%; with HCC-2998 colon, 115%; in the test with KM12 colon, 112%.
As for `Cc1nc2ccccc2c(=O)n1-c1ccccc1F`, the growth is 108% in the test on SR leukemia; 102% in the test with RPMI-8226 leukemia; 93.2% in the test with OVCAR-8 ovarian; 102% in the test on OVCAR-5 ovarian; 99.3% with OVCAR-4 ovarian; 97.4% in the test on SK-OV-3 ovarian. Moreover, the growth with IGROV1 ovarian was 111%; in the test on OVCAR-3 ovarian it was 107%; in the test with HS 578T breast it was 100%; with NCI/ADR-RES ovarian, 112%; in the test with T-47D breast, 79.1%; with BT-549 breast it was 105%. Moreover, the growth with MDA-MB-435 melanoma was 102%; with SW-620 colon, 105%; in the test with HCT-116 colon, 98.7%; in the test on KM12 colon it was 105%.
Take `CN(C)c1ccc(C=C2C(=O)NC(=O)NC2=O)cc1`: the growth with SR leukemia was 107%; in the test on RPMI-8226 leukemia it was 131%; in the test with OVCAR-8 ovarian it was 98.5%; in the test on OVCAR-5 ovarian it was 77.9%; in the test with OVCAR-4 ovarian, 116%; in the test on SK-OV-3 ovarian it was 109%. Also, the growth was 95.8% in the test with OVCAR-3 ovarian; 91.7% with HS 578T breast; 76.7% in the test with NCI/ADR-RES ovarian; 76.1% in the test on T-47D breast; 111% in the test with MDA-MB-435 melanoma; 93.4% in the test on SW-620 colon. The growth in the test with MCF7 breast was 100%; in the test on HCT-116 colon, 53.9%; with KM12 colon, 98.9%.
For `O=C(O)c1cc([N+](=O)[O-])cc([N+](=O)[O-])c1`, the growth with SR leukemia was 120%; with RPMI-8226 leukemia, 101%; in the test with OVCAR-8 ovarian it was 89.6%; in the test with OVCAR-5 ovarian, 104%; in the test with OVCAR-4 ovarian it was 109%; in the test on SK-OV-3 ovarian it was 94.9%. For the same compound, the growth in the test with IGROV1 ovarian was 132%; in the test on OVCAR-3 ovarian, 102%; with HS 578T breast, 98.1%; in the test on NCI/ADR-RES ovarian, 106%; in the test on BT-549 breast it was 94.3%; in the test on MDA-MB-435 melanoma, 101%. The growth in the test with SW-620 colon is 105%; in the test with MCF7 breast, 93.8%; in the test on HCT-116 colon, 85.4%; in the test on KM12 colon, 103%.
In the case of `COC(=O)C1=CCCN(C)C1`, the growth is 99.7% and 110% in the test on SR leukemia; 106% in the test with RPMI-8226 leukemia; 105% in the test on OVCAR-8 ovarian; 94.9% in the test with OVCAR-5 ovarian; 107% and 101% in the test on OVCAR-4 ovarian; 111% and 110% with SK-OV-3 ovarian. The growth was 102% and 145% in the test with IGROV1 ovarian; 120% and 118% with OVCAR-3 ovarian; 104% and 117% in the test with HS 578T breast; 107% and 115% in the test on NCI/ADR-RES ovarian; 101% and 113% with T-47D breast; 97.7% in the test on BT-549 breast. For the same compound, the growth in the test on MDA-MB-435 melanoma was 98.9% and 96.1%; in the test with SW-620 colon, 111% and 110%; with MCF7 breast, 96.1% and 101%; in the test with HCT-116 colon, 102% and 108%; in the test on HCC-2998 colon, 102% and 124%; with KM12 colon, 117% and 109%.
For the compound `O=CC1(c2ccccc2)CCN(Cc2ccccc2)CC1`, the growth in the test with SR leukemia was 97.8%; in the test on RPMI-8226 leukemia, 102%; with OVCAR-8 ovarian, 105%; in the test on OVCAR-4 ovarian, 103%; in the test with SK-OV-3 ovarian it was 114%; with IGROV1 ovarian it was 108%. In addition, the growth is 105% in the test on OVCAR-3 ovarian; 115% with HS 578T breast; 101% in the test on NCI/ADR-RES ovarian; 105% in the test on T-47D breast; 106% with BT-549 breast; 98.5% in the test with MDA-MB-435 melanoma. The growth with HCT-116 colon was 102%; in the test with HCC-2998 colon, 101%; in the test on KM12 colon, 101%.

For the origin of these results see PubChem BioAssay (NCI).
